PRMT1 FP inh: PRMT1 (human) inhibition, primary screen. Q99873. recombinant PRMT1, activity-based probe fluorescence polarization. inhibition, % at 2.79 µM. 370,000 compounds, 1.3% hits. AID 652257;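 active = inhibition above about 21% made by adding two undisclosed values, limit read from the data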
ABHD5 PLIN5 PPI: blocks binding of human ABHD5 to perilipin-5 | Q00G26+Q8WTS1 | Split G. princeps luciferase complementation, luminescence, 4 h | inhibition, % at 4 µM | 360,000 compounds, 0.78% hits | AID 602281;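 active = inhibition above the mean inhibition across every tested compound plus 3 SD, cut at about 22% in these data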;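 note: 0% = DMSO only wells and the 100% control is not disclosed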
MBD2 DNA inh: MBD2-methylated oligo binding inhibition | TR-FRET, MBD2 binding to methylated oligonucleotide | inhibition, % at 4.4 µM | Q9UBB5 | 370,000 compounds, 0.31% hits; in the data active = inhibition above about 13%
Target sequence (Q9UBB5 whole entry, looked up): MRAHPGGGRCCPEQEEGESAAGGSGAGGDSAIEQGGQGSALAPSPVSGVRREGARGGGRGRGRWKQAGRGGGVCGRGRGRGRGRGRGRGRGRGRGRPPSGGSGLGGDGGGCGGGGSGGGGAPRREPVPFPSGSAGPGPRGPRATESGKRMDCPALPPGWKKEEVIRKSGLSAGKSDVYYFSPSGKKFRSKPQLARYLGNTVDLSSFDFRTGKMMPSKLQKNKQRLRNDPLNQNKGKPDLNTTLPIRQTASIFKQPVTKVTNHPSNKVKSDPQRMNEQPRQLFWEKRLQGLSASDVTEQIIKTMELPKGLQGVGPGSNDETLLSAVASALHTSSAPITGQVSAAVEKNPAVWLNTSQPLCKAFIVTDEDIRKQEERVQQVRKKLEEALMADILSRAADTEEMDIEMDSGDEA
rCAG binder: binds r(CAG) RNA repeats; inhibition, % at 3 µM; 370,000 compounds, 1.3% hits; AID 651821; r(CAG) RNA repeat, TO-PRO-1 dye displacement fluorescence;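 active = inhibition above the plate cutoff, the mean of all test compounds on that plate plus 3 SD, cut at about 35% in these data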;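 note: 0% = DMSO alone and 100% = 100 µM mitoxantrone as full dye displacement; higher means more dye released from RNA so lower well fluorescence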
LEDGF integ inh: blocks HIV-1 LEDGF/p75-dependent DNA integration. TR-FRET IN-LEDGF/p75 DNA integration, Eu/Cy5. inhibition, % at 3.7 µM. 370,000 compounds, 0.64% hits. AID 743269;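 active = inhibition above the screen-wide mean plus 3 SD, cut at about 13% in these data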;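 note: signal is the Cy5 over europium emission ratio at 671 and 618 nm; 0% = plate median of compound wells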
UHRF1 binding: blocks human UHRF1 binding to methylated DNA | Q96T88 | UHRF1 binding to methylated oligo, TR-FRET | inhibition, % at 4.4 µM | 370,000 compounds, 0.75% hits; in the data active = inhibition above about 21%;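 note: UHRF1 SRA domain binding a hemimethylated CpG hairpin DNA probe; 0% = median of test compound wells and 100% = reference inhibitor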
PRMT1 confirm: confirmation of human PRMT1 inhibitors; shares compounds with PRMT1 FP inh; recombinant His-PRMT1, activity-based probe fluorescence polarization; inhibition, % at 2.79 µM; 3,300 compounds, 42% hits; AID 687036;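 active = mean inhibition across replicates above the hit cutoff derived for the earlier primary screen, cut at about 22% in these data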
An asterisk follows results filed as active; x = not tested or not shown. Shown are actives, neighbours in structure and some others; about 4.1% of the full set was active somewhere.

SMILES	PRMT1 FP inh	ABHD5 PLIN5 PPI	MBD2 DNA inh	rCAG binder	LEDGF integ inh	UHRF1 binding	PRMT1 confirm
O=C(CSc1nncn1-c1ccccn1)Nc1ccccc1Cl	2	3	4	-3	-5	0	x
O=c1cc(-c2ccccc2)nc2cc(-c3ccco3)[nH]n12	30*	-11	-4	22	12	8	-1
C/C(=N/Nc1ccnc2cc(Cl)ccc12)c1ccc(O)cc1	37*	-4	1	12	2	17	1
CCc1c(O)nc(SCC(=O)Nc2cc(C)on2)n(-c2ccccc2)c1=O	53*	0	5	2	-3	4	24*
Cc1ccccc1C1CCC2(CC1)CCN(CC[C@@H](O)c1ccccc1)C2=O (some centres undefined)	-2	x	0	x	2	4	x
Cc1ccc2c(c1)sc(-c1ccc(N(C)C)cc1)[n+]2C	18	-4	-8	8	-5	-14	x
COC(=O)CC1=C(c2ccc([N+](=O)[O-])cc2)CCC1=O	60*	16	0	8	-1	-3	1
CCOc1cc(CNCCN2CCOCC2)ccc1OCc1ccccc1Cl	0	6	-1	-7	5	0	x
COc1cc(NC(=O)COc2ccccc2[N+](=O)[O-])ccc1NC(=O)c1ccco1	3	0	6	0	-2	-1	x
CCNc1sc(C(=O)c2cccs2)c(N)c1C#N	29*	6	-6	2	-2	0	11
O=[N+]([O-])c1cc(-c2ccc(C(=S)N3CCOCC3)o2)ccc1Cl	44*	-35	-5	16	2	-9	18
COC[C@@H](O)[C@H]1OCc2cccc(OC)c2[C@@H]1/C=C/c1ccccc1	-2	x	1	3	1	3	x
COC(=O)c1cc(-c2ccc(Cl)s2)c(=O)n2c1CCC2	0	x	-2	2	1	-2	x
COc1ccc(/C=N\NC(=O)Cc2cccs2)c(OC)c1OC	-4	x	0	0	-2	0	x
Cc1ccc(NC(=O)[C@@H](Cc2ccccc2)NC(=O)[C@H]2O[C@@H](n3ccc(=O)[nH]c3=O)[C@H](O)[C@@H]2O)cc1C	-6	x	-4	2	4	-2	x
CC(C)(C)c1ccc(CC(=O)N2CCC2(C)C(=O)NS(=O)(=O)c2ccccc2)cc1 (centres undefined)	5	-6	2	25	-1	2	x
O=C(O)C(Cc1ccccc1)N1C(=O)/C(=C/c2cccnc2)SC1=S (centres undefined)	26*	-7	-4	16	-5	4	4
O=C(CSc1nccn(-c2ccc(F)c(F)c2)c1=O)NC1CCCC1	20	-9	1	-4	3	-1	x
O=[N+]([O-])c1cc2c(cc1/C=N/NS(=O)(=O)c1ccc(Br)cc1)OCO2	34*	-4	4	9	5	-1	11
O=C(Nc1cccc(F)c1)/C(=C/c1ccco1)NC(=O)c1ccco1	30*	9	-6	24	4	-4	6
Cc1nc(Cl)c2c(n1)NC1=C(O2)C(=O)CCC1	36*	-1	-2	-45	1	-7	48*
O=C(CCc1ccccc1)N[C@H]1[C@@H](OC(=O)c2cnccn2)CCC[C@]12C(=O)N(Cc1ccccc1)c1ccccc12	11	x	3	5	-1	0	x
Cc1ccc(C(=O)N2O[C@]34C=C[C@]25C[C@@H](O)CC[C@]5(C)C3CC[C@]2(C)[C@@H]([C@H](C)/C=C/[C@H](C)C(C)C)CC[C@H]24)cc1 (some centres undefined)	0	x	0	2	4	0	x
COC(=O)C1CN(Cc2ccc(OC)cc2)CCS(=O)(=O)N1Cc1cn(CCOC(C)=O)nn1 (centres undefined)	2	x	9	2	1	15	x
CCCCOCC1CN(CCCC)S(=O)(=O)c2c(cccc2Sc2ccc(OC)c(OC)c2)O1 (centres undefined)	0	x	-4	7	0	-2	x
SMILES	PRMT1 FP inh	ABHD5 PLIN5 PPI	MBD2 DNA inh	rCAG binder	LEDGF integ inh	UHRF1 binding	PRMT1 confirm
Cc1nc2sc(C(c3ccco3)N3CC(C)OC(C)C3)c(O)n2n1 (centres undefined)	29*	7	5	6	5	2	5
Nc1cccnc1Sc1cc(Cl)cc(Cl)c1	62*	-1	-13	-3	4	-7	3
NC(=O)C1CCN(C(=S)c2ccc(-c3ccc(Br)cc3)o2)CC1	46*	-1	2	3	0	1	60*
Oc1ccc2c(c1)oc1cc(O)ccc12	-2	-5	4	6	0	-4	x
COc1ccc(-n2ccnc(SCC(=O)NCc3ccc(C)cc3)c2=O)cc1Cl	36*	-11	-1	-4	-3	-1	21
CN1C(=O)/C(=C/c2ccc(OC(=O)c3ccco3)cc2)SC1=S	4	4	3	1	-3	0	x
O=S1(=O)N[C@H](Cc2ccccc2)COc2cc(N3CCCC3)ccc21	-5	x	-2	3	0	6	x
O=C(Nc1ccc(-c2csc(Nc3ccccc3)n2)cc1)c1cccc(C(F)(F)F)c1	-1	-13	3	24	-3	0	x
O=C(NCSc1ccncn1)c1ccccc1	49*	-5	4	-1	3	0	9
COC(=O)C1=C(C)N(Cc2ccc(OC)cc2)C(=O)C1	-1	4	2	3	4	3	x
Oc1ccc(CNc2ccccc2Cl)c2cccnc12	56*	x	-11	x	-7	-4	65*
C=CCN1C(=O)[C@H](CC(=O)NCCCCc2ccccc2)[C@@]2(C(=O)OCC)CCCC=C12	0	x	3	1	-1	-3	x
Cc1ccc(C)c(NC(=S)c2nc3ccccc3s2)c1	29*	-9	7	-2	1	5	9
CC[n+]1c(/C=C(\C)SC)sc2ccccc21	34*	-7	-5	6	0	5	13
Cc1cc(C)nc(NC(=S)N2CCN(c3ncc(C(F)(F)F)cc3Cl)CC2)c1	12	x	0	x	2	0	x
O=c1oc2cc(O)ccc2cc1-c1nc2ccccc2o1	71*	-17	-5	-30	-1	-30	68*
CCCC#Cc1ccc(CC[C@H]2O[C@H]3CC[C@H](CO)O[C@H]3C[C@H]2NC(=O)CN2CCOCC2)cc1	-7	x	4	-2	6	6	x
CC(=NNc1cc(C)c2cc(C)ccc2n1)c1ccccn1	3	x	1	1	-3	-2	x
CCC(=O)N(C)/C=C1\Sc2ccccc2C1=O	56*	-4	4	-3	-1	-2	45*
